Test results: ChEMBL document CHEMBL3433997, “St. Jude Leishmania screening dataset” (2016)

These molecules were tested against Solute carrier family 2, facilitated glucose transporter member 1 (Homo sapiens) (UniProt P11166) (assay: ST_JUDE_LEISH: Cytotoxicity at 2uM final concentration against transgenic Leishmania Mexicana promastigotes LmGLUT1 that are glucose transport deficient and complemented with the human glucose transporter GLUT1. Activity is measured by DNA content using SYBR green in vitro).
Assay type: functional

Sequence of Solute carrier family 2, facilitated glucose transporter member 1 (Homo sapiens) (P11166 whole entry): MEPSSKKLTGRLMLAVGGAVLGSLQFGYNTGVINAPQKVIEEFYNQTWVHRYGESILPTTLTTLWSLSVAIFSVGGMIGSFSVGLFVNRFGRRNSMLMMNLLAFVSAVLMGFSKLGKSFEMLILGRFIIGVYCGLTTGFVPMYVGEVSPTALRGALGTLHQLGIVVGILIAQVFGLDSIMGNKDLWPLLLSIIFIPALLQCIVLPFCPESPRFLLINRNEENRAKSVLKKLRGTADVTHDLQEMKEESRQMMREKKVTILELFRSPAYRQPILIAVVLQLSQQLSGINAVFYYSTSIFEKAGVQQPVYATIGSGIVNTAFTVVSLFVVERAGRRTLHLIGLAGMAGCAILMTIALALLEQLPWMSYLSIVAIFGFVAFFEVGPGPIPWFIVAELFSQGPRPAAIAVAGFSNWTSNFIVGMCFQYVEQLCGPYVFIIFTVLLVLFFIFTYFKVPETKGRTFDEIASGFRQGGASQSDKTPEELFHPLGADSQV

Point of comparison: `COc1ccc2nc3cc(Cl)ccc3c(NCCCCN)c2c1`, inhibition 2.17%. Against it:
- O=C(N[C@H]1CCN(Cc2ccc(OC3CCN(Cc4ccccc4)CC3)c(Br)c2)C1)c1ccc(Cl)c(Cl)c1 — lower, -0.92%
- CCOC(=O)c1ccc(NC(=O)NCCCC2CCCN(CCCCCNC(=O)/C=C/c3ccc(Cl)c(Cl)c3)C2)cc1 (stereo not given) — lower, 1.46%
- COc1cc2c(cc1C(F)(F)F)N(C(=O)Nc1cc(F)cc(-c3cccnn3)c1)CC2 — lower, -2.16%
- CCCc1cc(NCC)nc(Nc2ccc(F)cc2)n1 — higher, 15.6%
- COc1ccc2c(=NN=CC=Cc3ccccc3)cc(C)[nH]c2c1 — lower, 0.78%
- CC(=O)Nc1ccc(S(=O)(=O)N2CCN(c3nc(NC4CCCC4)c4ccccc4n3)CC2)cc1 — lower, 0.69%
- C=CCOC(=O)N1CCC(CNCc2cccc(-c3ccc(-c4nc5cccc(C)c5[nH]4)s3)c2)C1 (stereo not given) — lower, -0.28%
- CN1CCC(NCc2cccc(-c3cccc(-c4nc5cc(C(F)(F)F)ccc5[nH]4)c3)c2)CC1 — higher, 2.34%
- Cc1c(C)c2c(c(C)c1O)CC[C@@](C)(C(=O)N1CCC(CCN3CCC(c4c[nH]c5ccccc45)CC3)CC1)O2 — higher, 7.87%
- COc1cc2nc(NCCCO)nc(Nc3ccc(Oc4ccccc4)cc3)c2cc1OC — higher, 6.51%
- O=C(Nc1cccc(-c2cccc(-c3nc4cc(C(F)(F)F)ccc4[nH]3)c2)c1)c1ccncc1 — higher, 5.04%
- COc1ccc2nccc(N(C)CC3(O)CCC(NCc4cc5c(cn4)OCCO5)CC3)c2n1 (stereo not given) — lower, 1.51%
- CCN1CCC(NCc2ccc(-c3ccc(Cl)cc3)cc2)CC1 — higher, 23.6%
- c1cncc(CCNCc2ccc(-c3cccc(-c4nc5ccccc5[nH]4)c3)cc2)c1 — lower, -0.73%
